The values below come from PubChem BioAssay.

Assay [1] can be described thus: antimalarial activity against Dd2 strain (AID 2302;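 active = growth inhibition above 50% at the single 2 µM test dose, taken to imply half-maximal potency below 2 µM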;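 note: 0% = DMSO untreated growth and 100% = chloroquine plus artemisinin killed control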). The following applies: P. falciparum Dd2 in RBCs, LDH growth readout, 72 h; at 2 µM; active compounds read high.
The nature of assay [2]: HepG2 cytotoxicity, primary screen, cytotoxicity control for P. falciparum antimalarial project, cell-based, ATP luminescence (AID 2303;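 active = inhibition above 50%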;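 note: 0% = DMSO wells and 100% = digitonin-killed cells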). The settings on record: HepG2 viability, 24-48 h, at 10 µM, active compounds read high.
The target of assay [3] is L-lactate dehydrogenase (Plasmodium falciparum (isolate CDC / Honduras)) (UniProt Q27743). In words: PfLDH activity inhibition – cell lysate, 3D7 strain, counter-screen for P. falciparum growth inhibition project (AID 2304).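 Note: 0% = vehicle and 100% = reference inhibitor.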 The following applies: P. falciparum 3D7 crude extract, LDH APAD/NBT absorbance; at 2 µM; active compounds read high. A general note: The purpose of a counterscreen is to sort out artefacts and off-target activity.

Assay [4] is described as follows: inhibition of 3D7 malaria parasite growth – strain 3D7 (AID 2306).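 Note: 0% = DMSO wells and 100% = chloroquine plus artemisinin control wells.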 The settings on record: P. falciparum 3D7 erythrocytic growth, LDH absorbance, 72 h; at 2 µM; active compounds read high.
The target of assay [5] is Calcium-dependent protein kinase 1 (Plasmodium falciparum (isolate 3D7)) (UniProt P62344). In words: PfCDPK1 kinase inhibitors, biochemical, TCAMS library (AID 1159585; cut-off not given, nearly all actives have IC50 up to about 0.98 µM;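 note: inhibitors leave more ATP so luminescence rises with inhibition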). The following applies: recombinant PfCDPK1, Kinase-Glo ATP depletion luminescence.
Assay [6] addresses Plasmodium falciparum protein kinase 6 (PK6, PF3D7_1337100) (UniProt Q8IDW1). In words: PfPK6 kinase inhibitors, biochemical, TCAMS library (AID 1159586). The following applies: recombinant PfPK6, Kinase-Glo ATP depletion luminescence. A general note: Kinase-Glo measures the ATP left after a reaction by luminescence.
Assay [7] deals with Protein kinase 7 (PK7), Plasmodium falciparum 3D7 (PF3D7_0213400) (UniProt Q7YTF7). In words: inhibition of Plasmodium PK7 catalytic activity – biochemical, TCAMS antimalarial set, Kinase-Glo luminescence (AID 1159587). The following applies: recombinant PfPK7, Kinase-Glo ATP depletion luminescence.
In assay [8] the target is Calcium-dependent protein kinase 4 (Plasmodium falciparum (isolate 3D7)) (UniProt Q8IBS5). In words: PfCDPK4 kinase inhibitors, biochemical, TCAMS library (AID 1159588; cut-off not given, nearly all actives have IC50 up to about 0.91 µM). The following applies: recombinant PfCDPK4, Kinase-Glo ATP depletion luminescence.

Values joined by “and” are separate entries in the source; they are usually repeats but may differ in a detail not shown here. Equal values may be shown once. A number with no mark means an inactive call. For some of these results: Results with a measured potency or affinity are listed apart. Active and inactive are the calls of the source. Unless noted, the rule behind the calls is not given here.

For orientation: inhibition means the relative decrease from the control value, in per cent.

Sequence of Plasmodium falciparum protein kinase 6 (PK6, PF3D7_1337100) (Q8IDW1 1-305): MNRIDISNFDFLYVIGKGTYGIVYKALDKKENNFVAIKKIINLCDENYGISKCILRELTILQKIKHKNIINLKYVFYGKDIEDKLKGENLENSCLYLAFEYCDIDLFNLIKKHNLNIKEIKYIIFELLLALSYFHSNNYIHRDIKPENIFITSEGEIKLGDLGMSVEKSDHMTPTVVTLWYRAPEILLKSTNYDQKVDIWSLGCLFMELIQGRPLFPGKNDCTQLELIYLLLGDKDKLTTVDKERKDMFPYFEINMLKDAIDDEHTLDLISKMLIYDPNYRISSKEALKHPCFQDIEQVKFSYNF
Sequence of L-lactate dehydrogenase (Plasmodium falciparum (isolate CDC / Honduras)) (Q27743 whole entry, looked up): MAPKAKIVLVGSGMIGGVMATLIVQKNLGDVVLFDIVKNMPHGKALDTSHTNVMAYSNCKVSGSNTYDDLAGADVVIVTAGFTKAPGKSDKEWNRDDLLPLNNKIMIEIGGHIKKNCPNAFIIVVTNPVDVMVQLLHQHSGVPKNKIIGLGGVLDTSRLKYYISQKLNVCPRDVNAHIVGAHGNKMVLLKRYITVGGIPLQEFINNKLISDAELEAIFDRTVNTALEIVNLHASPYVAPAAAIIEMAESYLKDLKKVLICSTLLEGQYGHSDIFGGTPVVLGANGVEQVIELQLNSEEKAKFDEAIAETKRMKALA
Sequence of Protein kinase 7 (PK7), Plasmodium falciparum 3D7 (PF3D7_0213400) (Q7YTF7 1-343): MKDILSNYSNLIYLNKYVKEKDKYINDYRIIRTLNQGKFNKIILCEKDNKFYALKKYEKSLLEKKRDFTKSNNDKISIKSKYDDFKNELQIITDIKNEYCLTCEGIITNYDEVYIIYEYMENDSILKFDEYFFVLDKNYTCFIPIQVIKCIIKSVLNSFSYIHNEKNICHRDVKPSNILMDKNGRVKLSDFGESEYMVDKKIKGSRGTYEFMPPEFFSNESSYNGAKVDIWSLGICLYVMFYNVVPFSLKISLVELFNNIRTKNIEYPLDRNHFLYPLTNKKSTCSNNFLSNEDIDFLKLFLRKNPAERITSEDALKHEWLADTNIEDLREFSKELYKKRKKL
Sequence of Calcium-dependent protein kinase 1 (Plasmodium falciparum (isolate 3D7)) (P62344 whole entry, looked up): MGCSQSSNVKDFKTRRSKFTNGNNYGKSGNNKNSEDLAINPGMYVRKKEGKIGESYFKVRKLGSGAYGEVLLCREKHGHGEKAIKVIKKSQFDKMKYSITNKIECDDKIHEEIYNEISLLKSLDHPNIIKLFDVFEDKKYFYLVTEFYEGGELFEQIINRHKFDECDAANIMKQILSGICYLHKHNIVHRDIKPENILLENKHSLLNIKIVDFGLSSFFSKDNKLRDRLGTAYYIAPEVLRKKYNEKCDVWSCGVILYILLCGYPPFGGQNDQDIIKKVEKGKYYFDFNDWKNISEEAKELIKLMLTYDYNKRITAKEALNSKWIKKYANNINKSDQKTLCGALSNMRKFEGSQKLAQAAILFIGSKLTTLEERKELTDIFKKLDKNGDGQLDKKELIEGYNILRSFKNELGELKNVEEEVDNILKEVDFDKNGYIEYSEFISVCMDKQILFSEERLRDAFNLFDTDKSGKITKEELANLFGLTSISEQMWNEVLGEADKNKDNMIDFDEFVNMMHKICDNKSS
Sequence of Calcium-dependent protein kinase 4 (Plasmodium falciparum (isolate 3D7)) (Q8IBS5 whole entry, looked up): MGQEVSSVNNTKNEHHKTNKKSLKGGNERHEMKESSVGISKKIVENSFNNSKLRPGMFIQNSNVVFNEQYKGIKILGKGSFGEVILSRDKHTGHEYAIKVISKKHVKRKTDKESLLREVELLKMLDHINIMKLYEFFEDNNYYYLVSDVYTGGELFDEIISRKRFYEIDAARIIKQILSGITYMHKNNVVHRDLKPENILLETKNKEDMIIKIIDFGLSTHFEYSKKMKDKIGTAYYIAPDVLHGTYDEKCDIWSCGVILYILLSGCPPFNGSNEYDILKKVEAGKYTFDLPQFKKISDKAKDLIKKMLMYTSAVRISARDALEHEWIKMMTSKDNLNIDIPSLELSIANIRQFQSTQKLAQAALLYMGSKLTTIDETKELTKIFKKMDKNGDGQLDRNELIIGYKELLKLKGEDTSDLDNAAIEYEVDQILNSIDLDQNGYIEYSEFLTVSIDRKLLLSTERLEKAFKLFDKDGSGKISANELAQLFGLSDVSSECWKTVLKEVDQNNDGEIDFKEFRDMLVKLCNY

`OC(CNC1CCCCCC1)c1ccc(Cl)c(Cl)c1` (configuration not stated): the growth inhibition in assay [1] is 98% (active); in assay [4] it was 99% (active). The inhibition in assay [2] and in assay [3] was -3% each time. In addition, the outcome in assay [5], in assay [6], in assay [7] and in assay [8] was inactive.

As for `CCc1ccc(CN2CCC(CN(C(=O)c3ccccc3)c3ccc(Cl)cc3)CC2)cc1`, the growth inhibition was 95% (active) in assay [1] and 96% (active) in assay [4]. For the same molecule, the inhibition in assay [2] is 12%; in assay [3] it was -4%. Moreover, the result in assay [5], in assay [6], in assay [7] and in assay [8] was inactive.

Take `COc1cc(CN2CCN(c3ccnc(N(C)C4CCN(C)CC4)n3)CC2)cc(Cl)c1O`: the growth inhibition in assay [1] is 63% (active); in assay [4] it was 94% (active). The figures for the inhibition in assay [2] and in assay [3] were 11% and -5%, respectively. For the same molecule, the outcome in assay [5], in assay [6], in assay [7] and in assay [8] was inactive.

With `O=C1Nc2cccc3c2C1(CCCCCN1CC=C(c2c[nH]c4ccccc24)CC1)CCC3` (configuration not stated), the growth inhibition in assay [1] is 89% (active); in assay [4], 94% (active). For the same molecule, the inhibition in assay [2] is 2%; in assay [3] it was 3%. In addition, the result in assay [5], in assay [6], in assay [7] and in assay [8] was inactive.

Take `COc1c(F)cc(CC(C)NCC(O)c2cccc(Cl)c2)cc1F` (configuration not stated): the growth inhibition in assay [1] is 86% (active); in assay [4] it was 93% (active). The inhibition in assay [2] and in assay [3] was 0% in each case. Also, the outcome in assay [5], in assay [6], in assay [7] and in assay [8] was inactive.

`CCCc1ccc2c(c1O)CCC(N(CCC)CCC)C2` (configuration not stated): the growth inhibition is 23% in assay [1] and 90% (active) in assay [4]. Further, the figures for the inhibition in assay [2] and in assay [3] were -3% and 3%, respectively. Also, the result in assay [5], in assay [6], in assay [7] and in assay [8] was inactive.

For the molecule `O=C(NCCCCN1CCC(c2ccc3c(c2OCCO)CCCC3)CC1)c1sc(-c2ccc(C(F)(F)F)cc2)nc1CO`, the growth inhibition in assay [1] is 20%; in assay [4] it was 95% (active). The inhibition is 37% in assay [2] and -6% in assay [3]. The result in assay [5], in assay [6], in assay [7] and in assay [8] was inactive.

Turning to `COc1cc(NC(=O)c2nn(CCCN3CCC4(CC3)C(=O)NCN4c3ccccc3)cc2-c2ccc(Cl)c(Cl)c2)cc(OC)c1OC`, the growth inhibition was 75% (active) in assay [1] and 97% (active) in assay [4]. In addition, the inhibition in assay [2] is -4%; in assay [3], 1%. In addition, the outcome in assay [5], in assay [6], in assay [7] and in assay [8] was inactive.

As for `Cc1ccc(CC(C)(C)NCC(O)c2cccc(C(F)(F)F)c2)cc1` (configuration not stated), the growth inhibition in assay [1] is 92% (active); in assay [4], 97% (active). Further, the inhibition in assay [2] was 19%; in assay [3], 2%. Further, the outcome in assay [5], in assay [6], in assay [7] and in assay [8] was inactive.

As for `O=C(/C=C/c1ccc(Cl)c(Cl)c1)NCCCCCN1[C@@H]2CC[C@H]1CC(c1c[nH]c3ccc(O)cc13)C2` (some centres not stated), the growth inhibition in assay [1] is -1% and 20%; in assay [4], 100% (active) and 91% (active). Also, the inhibition is 26% and 9% in assay [2]; 2% and -6% in assay [3]. Also, the outcome in assay [5], in assay [6], in assay [7] and in assay [8] was inactive.

On to `O=C(/C=C/c1ccc(Cl)c(Cl)c1)Nc1cccc(CN2CCC(c3c[nH]c4ccc(O)cc34)CC2)c1`, for which the growth inhibition is 90% (active) in assay [1] and 101% (active) in assay [4]. Also, the inhibition in assay [2] is 11%; in assay [3], 0%. The result in assay [5], in assay [6], in assay [7] and in assay [8] was inactive.

On to `COc1ccc(C[C@H](C)NC[C@H](O)c2cccc(Cl)c2)cc1F`, for which the growth inhibition in assay [1] is 75% (active); in assay [4], 89% (active). Further, the inhibition is 6% in assay [2] and -2% in assay [3]. The outcome in assay [5], in assay [6], in assay [7] and in assay [8] was inactive.

As to `CCCc1cc([C@@H](O)[C@@H]2C[C@@H]3CCN2C[C@@H]3CC)c2ccccc2n1`, the growth inhibition in assay [1] was 57% (active); in assay [4], 100% (active). The inhibition was 9% in assay [2] and 2% in assay [3]. In addition, the result in assay [5], in assay [6], in assay [7] and in assay [8] was inactive.

Turning to `CC[C@H]1CN2CC[C@H]1C[C@H]2[C@H](O)c1ccnc2ccc(C#N)cc12`, the growth inhibition in assay [1] is 55% (active); in assay [4], 100% (active). Further, the inhibition in assay [2] was 0%; in assay [3] it was 5%. Further, the outcome in assay [5], in assay [6], in assay [7] and in assay [8] was inactive.
